Bioassay records: PubChem, National Center for Advancing Translational Sciences (NCATS)
An excerpt weighted towards active compounds, which were near 18% of everything screened.
DT40 TDP1 CPT – growth inhibition of DT40 Tdp1-/-;hTDP1 cells with camptothecin (screen for TDP1 inhibitors) | chicken DT40 Tdp1-/-;hTDP1 cells + 20 nM CPT, ATP luminescence, 48 h | Potency, µM (series often up to 46.2 µM), inactives show at the top dose activity change, negative = growth inhibition, actives largely listed as inhibitors | 420,000 compounds, 12% hits; note: potency is the fitted concentration of half-maximal effect; nearly all actives have a fitted effect of over 55% in size
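Cell growth measured by CellTiter-Glo luminescence after a minimum 48 h, 37 C compound exposure with 20 nM CPT in Tdp1-knockout DT40 cells stably expressing hTDP1, seeded 400/well; qHTS titration format.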
IL-1B inflam inh – blocks inflammasome-driven IL-1 beta release. activity change, % at 57.5 µM. 360,000 compounds, 4.7% hits. AID 743279. THP-1 LPS/ATP IL-1B secretion, AlphaLISA, 16 h; stronger effect = lower value; in the data active = activity change below about -50%; inconclusive = mostly about -30% to -49%
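Secreted IL-1B measured by AlphaLISA bead assay after 16 h compound exposure of THP-1 cells; compounds (final up to 57.5 uM) added 1 h before LPS (250 ng/mL) and ATP (1.25 mM) stimulation; lower signal means less secretion.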
LDHA inh – inhibitors of human lactate dehydrogenase A; P00338; purified LDHA, NADH/diaphorase-resazurin fluorescence; stronger effect = lower value; activity change, % (values are at about 110 or 230 µM); 480,000 compounds, 0.15% hits; AID 1347041; in the data active = activity change below about -30%; inconclusive = mostly about -25% to -30%;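 note: plate controls were DMSO wells for no effect and wells without enzyme for full effect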
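Human LDH5 (2 nM) was incubated with 0.06 mM NADH and 0.2 mM pyruvate for 5 min at room temperature in Tris pH 7.4. Remaining NADH was coupled through diaphorase/resazurin, and resorufin fluorescence was read at 0 and 20 min.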
VP16 counter – counter-screen for ROR gamma inhibitors: Gal4-VP16 reporter; Potency, µM (doses to about 53.6 µM), without a hit: top-dose activity, negative = inhibition, hits mostly inhibitors; AID 2546; 310,000 compounds, 3.5% hits; Drosophila S2 Gal4-VP16 UAS-luciferase, luminescence, 20 h;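 note: Gal4-VP16 expression switched on by copper sulfate through the metallothionein promoter; potency is the fitted concentration of half-maximal effect; nearly all actives have a fitted effect of over 50% in size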
TDP1 cell noCPT – qHTS for Inhibitors of human tyrosyl-DNA phosphodiesterase 1 (TDP1): qHTS in cells in absence of CPT. Potency, µM (series often up to 46.2 µM), without a hit: top-dose activity change, negative = growth inhibition, most hits filed as inhibitors. 420,000 compounds, 15% hits. DT40 Tdp1-/- hTDP1 cells, no CPT, ATP luminescence, 48 h. AID 686978, 2013; note: potency is the fitted concentration of half-maximal effect; nearly all actives have a fitted effect of over 55% in size
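Chicken DT40 Tdp1-/- cells complemented with human TDP1, screened without camptothecin (DMSO vehicle only), 400 cells/well. Compounds pin-transferred, cells incubated at 37 °C for at least 48 hr. Growth read as ATP-dependent luminescence (CellTiter-Glo, 30 min at RT).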
RORgamma inh – inhibitors of mouse ROR gamma transcriptional activity; P51450; Drosophila S2 Gal4-RORgamma UAS-luciferase reporter, 20 h; Potency, µM (series often up to 53.6 µM), for inactives: at the top dose activity change, negative = inhibition, hits mostly inhibitors; 310,000 compounds, 5.4% hits; AID 2551; note: potency is the fitted concentration of half-maximal effect; nearly all actives have a fitted effect of over 60% in size
Target sequence (P51450 whole entry, looked up, the tested form may be a part): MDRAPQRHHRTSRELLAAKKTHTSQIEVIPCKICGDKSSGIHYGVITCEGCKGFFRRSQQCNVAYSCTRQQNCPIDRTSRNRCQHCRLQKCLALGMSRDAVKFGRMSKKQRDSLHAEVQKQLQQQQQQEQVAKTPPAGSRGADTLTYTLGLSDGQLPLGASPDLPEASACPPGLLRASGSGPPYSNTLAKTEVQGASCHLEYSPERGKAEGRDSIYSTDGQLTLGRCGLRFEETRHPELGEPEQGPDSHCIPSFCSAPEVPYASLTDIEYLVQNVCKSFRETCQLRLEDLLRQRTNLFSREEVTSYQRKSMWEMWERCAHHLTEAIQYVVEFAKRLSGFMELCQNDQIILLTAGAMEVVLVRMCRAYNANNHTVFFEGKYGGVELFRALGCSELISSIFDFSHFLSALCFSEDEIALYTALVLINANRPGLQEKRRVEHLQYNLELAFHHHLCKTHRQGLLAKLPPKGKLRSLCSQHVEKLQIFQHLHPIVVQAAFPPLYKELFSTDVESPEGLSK
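Stable Schneider cell line, Gal4 DNA-binding domain fused to ROR gamma, UAS-luciferase. Cmpd 1 hr RT → CuSO4 700 uM final → 20 hr RT → luciferase reagent 10 min → luminescence.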
Active calls of the source: *; u = inconclusive; x = no result given; ! = not active in a repeat; [ ] = dose if it differs, or a comment. Unless noted, calls come from the whole dose curve; as a rule, active = well fitted curve in the direction sought with a large enough effect; inconclusive = small, poorly fitted or top-dose-only effect, or another doubt; inactive = no such curve, though single readings can be large; an effect the other way counts as inactive or inconclusive. Unless noted, % is set by controls: 0 for no effect and ±100 for the full control effect.

SMILES	DT40 TDP1 CPT	IL-1B inflam inh	LDHA inh	VP16 counter	TDP1 cell noCPT	RORgamma inh
COc1cc(CN2CCCCCC2)cc(OC)c1O	-9%	-1	15	6%	3%	-5%
CS(=O)(=O)N(CC(=O)N1CCN(c2ccccc2F)CC1)C1CCCCC1	-28%	5	1	7%	u	-1%
COc1cc(-c2cnc3c(NC=O)cc(-c4cccnc4)cn23)cc(OC)c1OC	2.9µM*	99	-1	x	2.9µM*	x
CC[C@@H](C)C(NC(=O)OC(C)(C)C)c1cn([C@@H](Cc2cc3ccccc3[nH]2)C(=O)N2CCN(C(=O)OC(C)(C)C)CC2)nn1 (stereo partly specified)	23µM*	u	-2	-4%	23µM*	31%
Cn1nc(C(=O)NCC(c2cccs2)N2CCCC2)c2ccccc2c1=O (stereo unspecified)	x	x	-12	x	x	x
COc1ccc(NC(=O)c2oc3ccccc3c2NC(=O)c2nn(-c3cccc(C)c3)ccc2=O)cc1	x	x	-1	x	x	x
COc1ccc(N(C(=O)C23CC4CC(CC(C4)C2)C3)C2C=CS(=O)(=O)C2)cc1 (stereo unspecified)	x	x	14	x	x	x
O=C(Nc1cccc(C(F)(F)F)c1)c1c(-c2ccccc2)nc2n1CCS2(=O)=O	x	x	-23	x	x	x
Nn1c(SCC(=O)Nc2ccc3c(c2)OCCO3)nnc(CCC(=O)O)c1=O	21µM*	-4	0	0%	u	-31%
Cc1ccccc1NC(=S)NCc1ccc(Cl)cc1	u	-9	-1	4µM*	15µM*	2.8µM*
COc1cc(-c2noc(C)c2/C=C/c2ccc(OC(C)=O)cc2)cc(OC)c1OC	0.73µM*	67	0	2%	0.82µM*	-21%
CCCCn1c(C2CC(=O)N(c3ccc(OCC)cc3)C2)nc2ccccc21 (stereo unspecified)	21µM*	x	-6	x	u	x
O=C(/C=C/c1cccc([N+](=O)[O-])c1)n1cnc2ccccc21	2.6µM*	-68*	-7	-7%	2.6µM*	11µM*
CCn1c2ccccc2c2nnc(SCc3ccc(C(=O)OC)o3)nc21	18µM*	-21	0	13µM*	23µM*	u
Cc1ccccc1NC(=O)CSc1ccc(-c2cccs2)nn1	u	x	-4	x	23µM*	x
O=C(Oc1ccccc1)N1CCC2(CCCN(c3ccccc3)C2)CC1	0%	x	x	1%	-20%	27%
CC(Oc1ccc(F)cc1)C(=O)Nc1ccc(N2CCN(C)CC2)nc1 (stereo unspecified)	x	x	1	x	x	x
CC(C)c1ccc(NC(=O)COC(=O)/C=C/c2cccc3cccnc23)cc1	x	x	9	x	x	x
CC(C)NC(=S)NN=C1CCC(C(C)(C)C)CC1 (stereo unspecified)	x	x	-2	x	x	x
COc1cc(C(=O)N(C)CC2CCN(CCc3cccc(C(F)(F)F)c3)CC2)ccc1C	u	-86*	1	-2%	u	-19%
CCOc1ccc(N(C(C)C(=O)N2CCCC2)S(C)(=O)=O)cc1 (stereo unspecified)	u	4	-4	-15%	15µM*	6%
CCCc1nnc2c(=O)n(CC(=O)Nc3ccccc3C(=O)OCC)c3ccccc3n12	x	x	3	x	x	x
Cc1ccccc1NC(=O)C1CCN(C(=O)c2cnn(-c3ccccc3)c2-n2cccc2)CC1	u	x	-8	x	16µM*	x
COc1ccc(/C=N/n2cnc3c([nH]c4ccc(F)cc43)c2=O)cc1CN1CCCC1	5.2µM*	33	-4	11µM*	3.3µM*	-80%
COC(=O)c1ccc(Nc2cc(C)nc3ccc(C)cc23)cc1	15µM*	-93*	-11	-26%	21µM*	u
SMILES	DT40 TDP1 CPT	IL-1B inflam inh	LDHA inh	VP16 counter	TDP1 cell noCPT	RORgamma inh
COC1C(O)C(CO)OC1n1c(Br)nc2c(=O)[nH]c(N)nc21 (stereo unspecified)	-12%	x	x	8%	1%	-13%
Cc1ccccc1NC(=S)NCc1ccc(F)cc1	2%	-17	-8	6.3µM*	u	7.1µM*
O=C1C=C(c2cccc(OCc3ccccc3)c2)C[C@@H](c2ccc3c(c2)OCO3)C1	-29%	-25	-10	x	-20%	x
Cc1cccc(N2CCN(C(=O)C3CCN(C(=O)c4cc5sccc5n4C)CC3)CC2)c1C	12µM*	x	-2	x	8.2µM*	x
CCn1c(COc2ccc(Cl)cc2)nnc1SCC(=O)Nc1ccc2c(c1)OCO2	-11%	-15	-6	-6%	u	-7%
Cc1ccc2nc3c(cc2c1)c(NC(=O)c1ccccn1)nn3CC(C)C	-7%	-17	0	5µM*	7%	1.8µM*
CN(C)/N=C/c1ccc(/C=N/NC(N)=S)o1	-7%	9	2	u	-28%	14µM*
C=CC(C)(C)c1[nH]c2ccccc2c1C1=C(O)C(=O)C(c2c[nH]c3c(CC=C(C)C)cccc23)=C(O)C1=O	13µM*	x	x	u	13µM*	3%
COc1cc2cnc(-c3ccccc3)c(-c3ccc(C#N)cc3)c2cc1OC	u	-22	2	x	16µM*	x
Cc1cc(C(=O)N(C)CC(=O)Nc2ccc(Cl)c(C(F)(F)F)c2)no1	-26%	-10	-7	x	16µM*	x
COc1ccc(/C(C)=N/NC(=O)c2ccc(CSc3cccc4cccnc34)cc2)cc1OC	u	-16	-1	20%	16µM*	16µM*
